Measurements reported in the supplement of paper PMC8728848.
About 410 targets per protein were measured; listed, in parts, are those with the strongest signals and a random draw of the rest.

Tests used:
Assay in all cases: glycan array binding signal (z-score within array); higher = stronger binding
Settings in all cases: glycan notation: IUPAC condensed, linker removed
[1] = target: Fuc(a1-2)Gal(b1-3)[Fuc(a1-4)]GlcNAc(b1-2)Man(a1-3)[Fuc(a1-2)Gal(b1-3)[Fuc(a1-4)]GlcNAc(b1-2)Man(a1-3)]Man(b1-4)GlcNAc(b1-4)GlcNAc
Outline: (§1)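 The binding signal is a Z-score computed within each array and averaged over linkers. Arrays of the same protein sequence at different concentrations or buffers were also averaged together. Data originate from 3228 arrays in the Consortium for Functional Glycomics database, kept only where the protein sequence was available.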

[2] = target: Fuc(a1-2)Gal(b1-3)[Fuc(a1-4)]GlcNAc(b1-2)Man(a1-3)[Fuc(a1-2)Gal(b1-3)[Fuc(a1-4)]GlcNAc(b1-2)Man(a1-6)]Man(b1-4)GlcNAc(b1-4)[Fuc(a1-6)]GlcNAc(b1-4)[Fuc(a1-6)]GlcNAc
Outline: as §1

[3] = target: Fuc(a1-2)Gal(b1-4)GlcNAc(b1-2)Man(a1-3)[Fuc(a1-2)Gal(b1-4)GlcNAc(b1-2)Man(a1-6)]Man(b1-4)GlcNAc(b1-4)[Fuc(a1-6)]GlcNAc
Outline: as §1

[4] = target: Fuc(a1-2)[Gal(a1-3)]Gal(b1-3)GalNAc
Outline: as §1

[5] = target: Fuc(a1-2)[Gal(a1-3)]Gal(b1-3)GlcNAc(b1-3)GalNAc
Outline: as §1

[6] = target: Fuc(a1-2)[Gal(a1-3)]Gal(b1-4)GlcNAc(b1-2)Man(a1-3)[Fuc(a1-2)[Gal(a1-3)]Gal(b1-4)GlcNAc(b1-2)Man(a1-6)]Man(b1-4)GlcNAc(b1-4)[Fuc(a1-6)]GlcNAc
Outline: as §1

[7] = target: Fuc(a1-2)[Gal(a1-3)]Gal(b1-4)GlcNAc(b1-3)[Fuc(a1-2)[Gal(a1-3)]Gal(b1-4)GlcNAc(b1-6)]GalNAc
Outline: as §1

[8] = target: Fuc(a1-2)[Gal(a1-3)]Gal(b1-4)[Fuc(a1-3)]GlcNAc
Outline: as §1

[9] = target: Fuc(a1-2)[Gal(a1-3)]Gal(b1-4)[Fuc(a1-3)]GlcNAc(b1-3)GalNAc
Outline: as §1

[10] = target: Fuc(a1-2)[GalNAc(a1-3)]Gal(b1-3)GalNAc(b1-3)Gal(a1-4)Gal(b1-4)Glc
Outline: as §1

[11] = target: Fuc(a1-3)[Gal(b1-4)]GlcNAc(b1-2)Man
Outline: as §1

Fuc(a1-4)GlcNAc = target: Fuc(a1-4)GlcNAc
Outline: as §1

[12] = target: Gal(a1-3)Gal(b1-4)[Fuc(a1-3)]GlcNAc
Outline: as §1

[13] = target: Gal(a1-3)Gal(b1-4)[Fuc(a1-3)]GlcNAc(b1-2)Man(a1-3)[Gal(a1-3)Gal(b1-4)[Fuc(a1-3)]GlcNAc(b1-2)Man(a1-6)]Man(b1-4)GlcNAc(b1-4)GlcNAc
Outline: as §1

Gal(a1-3)GalNAc = target: Gal(a1-3)GalNAc
Outline: as §1

[14] = target: Gal(a1-4)Gal(b1-4)GlcNAc(b1-2)Man(a1-3)[Gal(a1-4)Gal(b1-4)GlcNAc(b1-2)Man(a1-6)]Man(b1-4)GlcNAc(b1-4)GlcNAc
Outline: as §1

Gal(a1-6)Glc = target: Gal(a1-6)Glc
Outline: as §1

[15] = target: Gal(b1-3)GalNAc(a1-3)[Fuc(a1-2)]Gal(b1-4)Glc
Outline: as §1

Gal(b1-3)GlcNAc(b1-2)Man = target: Gal(b1-3)GlcNAc(b1-2)Man
Outline: as §1

[16] = target: Gal(b1-3)GlcNAc(b1-2)[Gal(b1-3)GlcNAc(b1-6)]Man(a1-6)[Gal(b1-3)GlcNAc(b1-2)Man(a1-3)]Man(b1-4)GlcNAc(b1-4)GlcNAc
Outline: as §1

Gal(b1-4)Gal = target: Gal(b1-4)Gal
Outline: as §1

[17] = target: Gal(b1-4)GalNAc(b1-3)[Fuc(a1-2)]Gal(b1-4)GlcNAc
Outline: as §1

[18] = target: Gal(b1-4)GlcNAc(b1-2)[Gal(b1-4)GlcNAc(b1-4)]Man(a1-3)[Gal(b1-4)GlcNAc(b1-2)[Gal(b1-4)GlcNAc(b1-6)]Man(a1-6)]Man(b1-4)GlcNAc(b1-4)GlcNAc
Outline: as §1

[19] = target: Gal(b1-4)GlcNAc(b1-3)Gal(b1-4)GlcNAc(b1-3)Gal(b1-4)GlcNAc(b1-2)Man(a1-3)[Gal(b1-4)GlcNAc(b1-3)Gal(b1-4)GlcNAc(b1-3)Gal(b1-4)GlcNAc(b1-2)Man(a1-6)]Man(b1-4)GlcNAc(b1-4)[Fuc(a1-6)]GlcNAc
Outline: as §1

[20] = target: Gal(b1-4)GlcNAc(b1-3)Gal(b1-4)GlcNAc(b1-3)[Gal(b1-4)GlcNAc(b1-3)Gal(b1-4)GlcNAc(b1-6)]GalNAc
Outline: as §1

[21] = target: Gal3S(b1-4)[Fuc(a1-3)]Glc6S
Outline: as §1

Gal3S4S(b1-4)GlcNAc = target: Gal3S4S(b1-4)GlcNAc
Outline: as §1

GalNAc(b1-4)Gal(b1-4)Glc = target: GalNAc(b1-4)Gal(b1-4)Glc
Outline: as §1

GalNAc4S6S(b1-4)GlcNAc = target: GalNAc4S6S(b1-4)GlcNAc
Outline: as §1

[22] = target: Glc(a1-6)Glc(a1-6)Glc(a1-6)Glc
Outline: as §1

Glc(b1-4)Glc = target: Glc(b1-4)Glc
Outline: as §1

[23] = target: GlcNAc(a1-4)Gal(b1-4)GlcNAc
Outline: as §1

[24] = target: GlcNAc(b1-2)Gal(b1-3)GalNAc
Outline: as §1

[25] = target: GlcNAc(b1-2)Man(a1-3)[GlcNAc(b1-2)Man(a1-6)]Man(b1-4)GlcNAc(b1-4)GlcNAc
Outline: as §1

[26] = target: GlcNAc(b1-3)Gal(b1-4)GlcNAc(b1-3)Gal(b1-4)GlcNAc(b1-2)[GlcNAc(b1-3)Gal(b1-4)GlcNAc(b1-3)Gal(b1-4)GlcNAc(b1-6)]Man(a1-6)[GlcNAc(b1-3)Gal(b1-4)GlcNAc(b1-3)Gal(b1-4)GlcNAc(b1-2)Man(a1-3)]Man(b1-4)GlcNAc(b1-4)[Fuc(a1-6)]GlcNAc
Outline: as §1

[27] = target: GlcNAc(b1-3)[GlcNAc(b1-6)]GalNAc
Outline: as §1

[28] = target: Man(a1-2)Man(a1-3)[Man(a1-6)]Man(a1-6)[Man(a1-2)Man(a1-3)]Man(b1-4)GlcNAc(b1-4)GlcNAc
Outline: as §1

MurNAc(b1-4)GlcNAc = target: MurNAc(b1-4)GlcNAc
Outline: as §1

Neu5Ac(a2-3)Gal = target: Neu5Ac(a2-3)Gal
Outline: as §1

[29] = target: Neu5Ac(a2-3)Gal(b1-3)GalNAc(b1-4)[Neu5Ac(a2-8)Neu5Ac(a2-3)]Gal(b1-4)Glc
Outline: as §1

[30] = target: Neu5Ac(a2-3)Gal(b1-3)GlcNAc(b1-2)Man(a1-3)[Neu5Ac(a2-3)Gal(b1-3)GlcNAc(b1-2)Man(a1-6)]Man(b1-4)GlcNAc(b1-4)GlcNAc
Outline: as §1

[31] = target: Neu5Ac(a2-3)Gal(b1-3)GlcNAc(b1-3)GalNAc
Outline: as §1

[32] = target: Neu5Ac(a2-3)Gal(b1-3)[Fuc(a1-4)]GlcNAc(b1-3)Gal(b1-4)[Fuc(a1-3)]GlcNAc
Outline: as §1

Neu5Ac(a2-3)Gal(b1-4)Glc = target: Neu5Ac(a2-3)Gal(b1-4)Glc
Outline: as §1

[33] = target: Neu5Ac(a2-3)Gal(b1-4)GlcNAc(b1-3)Gal(b1-4)GlcNAc(b1-3)[Neu5Ac(a2-3)Gal(b1-4)GlcNAc(b1-3)Gal(b1-4)GlcNAc(b1-6)]GalNAc
Outline: as §1

[34] = target: Neu5Ac(a2-3)Gal(b1-4)[Fuc(a1-3)]GlcNAc(b1-3)Gal(b1-4)[Fuc(a1-3)]GlcNAc(b1-3)Gal(b1-4)[Fuc(a1-3)]GlcNAc
Outline: as §1

[35] = target: Neu5Ac(a2-3)Gal6S(b1-4)GlcNAc
Outline: as §1

[36] = target: Neu5Ac(a2-3)[GalNAc(b1-4)]Gal(b1-4)Glc
Outline: as §1

[37] = target: Neu5Ac(a2-3)[GalNAc(b1-4)]Gal(b1-4)GlcNAc(b1-3)GalNAc
Outline: as §1

[38] = target: Neu5Ac(a2-6)Gal(b1-4)GlcNAc(b1-2)Man(a1-3)Man(b1-4)GlcNAc(b1-4)GlcNAc
Outline: as §1

Neu5Ac(a2-6)GalNAc = target: Neu5Ac(a2-6)GalNAc
Outline: as §1

[39] = target: Neu5Ac(a2-8)Neu5Ac(a2-3)Gal(b1-3)GalNAc(b1-4)[Neu5Ac(a2-8)Neu5Ac(a2-3)]Gal(b1-4)Glc
Outline: as §1

[40] = target: Neu5Gc(a2-3)Gal(b1-3)[Fuc(a1-4)]GlcNAc
Outline: as §1

B1: Siglec-E (Mus musculus), Q91Y57 (protein)
chain: MLLLLLLLLLWGIKGVEGQNPQEVFTLNVERKVVVQEGLCVLVPCNFSYLKKRLTDWTDSDPVHGFWYREGTDRRKDSIVATNNPIRKAVKETRNRFFLLGDPWRNDCSLNIREIRKKDAGLYFFRLERGKTKYNYMWDKMTLVVTALTNTPQILLPETLEAGHPSNLTCSVPWDCGWTAPPIFSWTGTSVSFLSTNTTGSSVLTITPQPQDHGTNLTCQVTLPGTNVSTRMTTRLNVSYAPKNLTVTIYQGADSVSTILKNGSSLPISEGQSLRLICSTDSYPPANLSWSWDNLTLCPSKLSKPGLLELFPVHLKHGGVYTCQAQHALGSQHISLSLSPQSSATLSEMMMGTFVGSGVTALLFLSVCILLLAVRSYRRKPARPAVVAPHPDALKVSVSQNPLVESQADDSSEPLPSILEAAPSSTEEEIHYATLSFHEMKPMNLWGQQDTTTEYSEIKFPQRTAWP
- glycan array binding signal (z-score) [1]: 3.48
- glycan array binding signal (z-score) [2]: 0.284
- glycan array binding signal (z-score) [3]: 3.46
- glycan array binding signal (z-score) [4]: 0.178
- glycan array binding signal (z-score) [5]: 5.32
- glycan array binding signal (z-score) [6]: 3.5
- glycan array binding signal (z-score) [7]: 5.58
- glycan array binding signal (z-score) [8]: 0.611
- glycan array binding signal (z-score) [9]: -0.176
- glycan array binding signal (z-score) [10]: -0.363
- glycan array binding signal (z-score) [11]: -0.35
- glycan array binding signal (z-score) (Fuc(a1-4)GlcNAc): 4.01
- glycan array binding signal (z-score) [12]: -0.381
- glycan array binding signal (z-score) [13]: 6.54
- glycan array binding signal (z-score) (Gal(a1-3)GalNAc): -0.309
- glycan array binding signal (z-score) [14]: 4.23
- glycan array binding signal (z-score) (Gal(a1-6)Glc): 0.863
- glycan array binding signal (z-score) [15]: -0.496
- glycan array binding signal (z-score) (Gal(b1-3)GlcNAc(b1-2)Man): -0.592
- glycan array binding signal (z-score) [16]: 1.66
- glycan array binding signal (z-score) (Gal(b1-4)Gal): 3.25
- glycan array binding signal (z-score) [17]: -0.625
- glycan array binding signal (z-score) [18]: -0.667
- glycan array binding signal (z-score) [19]: -0.527
- glycan array binding signal (z-score) [20]: -0.06
- glycan array binding signal (z-score) [21]: 0.707
- glycan array binding signal (z-score) (Gal3S4S(b1-4)GlcNAc): -0.239
- glycan array binding signal (z-score) (GalNAc(b1-4)Gal(b1-4)Glc): 4.05
- glycan array binding signal (z-score) (GalNAc4S6S(b1-4)GlcNAc): -0.147
- glycan array binding signal (z-score) [22]: 1.1
- glycan array binding signal (z-score) (Glc(b1-4)Glc): -0.196
- glycan array binding signal (z-score) [23]: -0.41
- glycan array binding signal (z-score) [24]: -0.364
- glycan array binding signal (z-score) [25]: -0.12
- glycan array binding signal (z-score) [26]: -0.336
- glycan array binding signal (z-score) [27]: -0.05
- glycan array binding signal (z-score) [28]: -0.61
- glycan array binding signal (z-score) (MurNAc(b1-4)GlcNAc): -0.464
- glycan array binding signal (z-score) (Neu5Ac(a2-3)Gal): -0.19
- glycan array binding signal (z-score) [29]: 0.68
- glycan array binding signal (z-score) [30]: 6.41
- glycan array binding signal (z-score) [31]: -0.226
- glycan array binding signal (z-score) [32]: -0.475
- glycan array binding signal (z-score) (Neu5Ac(a2-3)Gal(b1-4)Glc): 3.95
- glycan array binding signal (z-score) [33]: -0.335
- glycan array binding signal (z-score) [34]: -0.568
- glycan array binding signal (z-score) [35]: -0.532
- glycan array binding signal (z-score) [36]: -0.34
- glycan array binding signal (z-score) [37]: -0.355
- glycan array binding signal (z-score) [38]: -0.181
- glycan array binding signal (z-score) (Neu5Ac(a2-6)GalNAc): -0.32
- glycan array binding signal (z-score) [39]: 0.342
- glycan array binding signal (z-score) [40]: 0.48
